Test results published in PubChem BioAssay AID602350 (Broad Institute, 2012).
Entries with a potency or affinity are not part of this list. Active and inactive are the calls of the source.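 The calls were made as follows: active = absorbance falls by 30% or more versus neutral controls, with a potency fitted within twice the top valid dose; inconclusive = no clear call, values can overlap the other calls; inactive = change opposite to expected direction, plus the rest.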

Target: Protein disulfide-isomerase (Homo sapiens) (UniProt P07237)
Assay: inhibition of PDI-driven insulin aggregation – biochemical, turbidity, absorbance, cherry-picked samples, dose response (AID 602350)

Chain of Protein disulfide-isomerase (Homo sapiens) (P07237 whole entry, looked up): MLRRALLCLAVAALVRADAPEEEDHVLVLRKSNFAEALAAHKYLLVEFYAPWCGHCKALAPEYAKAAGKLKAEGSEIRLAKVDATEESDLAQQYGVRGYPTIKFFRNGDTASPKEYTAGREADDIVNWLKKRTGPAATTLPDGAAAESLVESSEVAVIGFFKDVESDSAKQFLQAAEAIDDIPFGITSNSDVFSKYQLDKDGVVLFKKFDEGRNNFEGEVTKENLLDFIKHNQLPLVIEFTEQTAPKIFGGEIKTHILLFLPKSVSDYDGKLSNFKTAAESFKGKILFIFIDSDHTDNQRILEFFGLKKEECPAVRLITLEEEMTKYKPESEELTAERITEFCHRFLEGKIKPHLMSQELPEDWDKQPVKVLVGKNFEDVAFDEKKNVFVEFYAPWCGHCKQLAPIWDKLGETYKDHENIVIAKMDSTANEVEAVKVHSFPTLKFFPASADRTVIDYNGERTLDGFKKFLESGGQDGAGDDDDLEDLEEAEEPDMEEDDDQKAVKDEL

Structure (SMILES)	outcome
Cc1cc(Cl)ccc1OCc1n[nH]c(=S)n1C1CCCCC1	inactive
Cn1c(=O)n(CCCOc2ccc(Br)cc2)c2ccccc21	inactive
COc1ccc(CNC(=O)c2ccc(CS(=O)Cc3cccc(Cl)c3)o2)cc1 (centres undefined)	inactive
N#Cc1c(NCCCO)nc(-c2ccco2)c2c1CCCC2	inactive
CC(=O)c1ccc(N2CCN(C(=O)c3ccc4[nH]c(C)c(C)c4c3)CC2)cc1	inactive
Cc1ccc(CN(c2ccc(C(=O)Nc3ccc4c(c3)OCO4)cc2)S(C)(=O)=O)cc1	inactive
Cc1ccc(S(=O)(=O)c2ccc(Oc3cccc(C)c3)cc2)cc1	inactive
Cc1ccc(C(=O)NCCN2C3=NC[C@H](Cc4ccc(O)cc4)N3C[C@H]2Cc2ccc(O)cc2)cc1Br	inactive
COc1ccc(C[C@@H]2CN3C(=NC[C@@H]3Cc3ccc(O)cc3)N2C[C@H](C)NC(=O)CCC2CCCCC2)cc1	inactive
CCOC(=O)c1c(CN2CCN(C)CC2)n(-c2ccccc2)c2cc(Br)c(O)cc12	inactive
O=C(NCCc1c[nH]c2ccccc12)/C(=C\c1cccnc1)NC(=O)c1ccccc1Br	inactive
COCCN(CC(=O)Nc1ccccc1C(F)(F)F)C(=O)/C=C/c1cc(Cl)c2c(c1)OCCO2	inactive
CC(=O)Oc1ccc(C2OC(=O)c3ccccc3N2C(C)=O)cc1 (centres undefined)	inactive
CC(=O)OC1CCC2C3CCC4=C(CC(F)C(=O)C4)C3CCC12C (centres undefined)	inactive
CCOc1ccc(NC(=O)CN(C)C(=O)c2cc(C)nc3ccccc23)cc1OCC	inactive
O=C1C[C@H](c2ccc(O)cc2)Oc2cc(O[C@@H]3O[C@H](CO)[C@@H](O)[C@H](O)[C@H]3O)cc(O[C@@H]3O[C@H](CO)[C@@H](O)[C@H](O)[C@H]3O)c21	inactive
Cc1c(C(=O)N2CCOCC2)sc2ncn(CC(=O)N3CCC(C)CC3)c(=O)c12	inactive
COc1cccc(/C=C2\CCCCC2=O)c1	inactive
COc1cccc(-n2ccnc2SCC(=O)Nc2cc(OC)ccc2OC)c1	inactive
CCOC(=O)c1c(CN(CC)CC)n(C)c2cc(Br)c(O)cc12	inactive

Structure (SMILES)	outcome
CCCCC1CCC(c2nc(-c3ccccn3)no2)CC1 (centres undefined)	inactive
C[C@@H]1CN([C@@H](C)CO)C(=O)Cc2cc(NC(=O)Nc3ccccc3)ccc2O[C@H]1CN(C)Cc1ccccc1	inactive
Cc1ccc(NC(=O)CSC(C)C(=O)OCc2cc(=O)oc3cc(O)ccc23)cc1 (centres undefined)	inactive
COc1ccc(Cl)cc1NC(=O)COC(=O)C1CC1	inactive
C[C@@H]1CN([C@H](C)CO)C(=O)c2cc(NC(=O)Cc3cn(C)c4ccccc34)ccc2O[C@@H]1CN(C)S(=O)(=O)c1ccc(F)cc1	inactive
CCCCN(C(=O)C1=CC=CN2CCS(=O)(=O)N=C12)c1ccccc1	inactive
CCCN(CCC)S(=O)(=O)c1ccc(C(=O)Nc2nnc(COC)o2)cc1	inactive
O=C(Cc1ccccc1)Nc1cccc(C(=O)N/N=C/c2ccco2)c1	inactive
CN(C)CCN(C(=O)c1ccc(S(=O)(=O)N2CCc3ccccc32)cc1)c1nc2ccc(F)cc2s1	inactive
CN(c1ccccc1)S(=O)(=O)c1cc(C(=O)N2CCN(c3ncccn3)CC2)ccc1Cl	inactive
C[C@]12CC[C@H]3C(=CCc4cc(O)ccc43)[C@@H]1CCC2=O	inactive
Cc1ccc(S(=O)(=O)N(C)c2ccc(OC(=O)COc3ccccc3)cc2)cc1	inactive
CNc1ncnc2c1ncn2[C@H]1CN(Cc2cccc3ccccc23)C[C@@H](CO)O1	inactive
CCOC(=O)C1(CCOc2ccccc2)CCN(Cc2cccc(F)c2)CC1	inactive
CCOc1ccccc1CN1CCNC(=O)C1CC(=O)NCc1nccn1CC (centres undefined)	inactive
CC1(C(=O)NS(=O)(=O)c2ccccc2Cl)CCN1C(=O)c1ccccc1CCc1ccccc1 (centres undefined)	inactive
CC(C)N1CCCC(C)(C(=O)Nc2nc3ccccc3n2C)C1 (centres undefined)	inactive
C[C@H]1CN([C@@H](C)CO)C(=O)Cc2cc(NC(=O)Nc3ccccc3)ccc2O[C@@H]1CN(C)Cc1ccccc1	inactive
O=C(/C=C/c1ccc(N2CCCCC2)c([N+](=O)[O-])c1)c1ccc(O)cc1	inactive
